The text below walks through data of PubChem BioAssay (NCI).

Compounds without any hit were thinned out: in the full panel of roughly 83,000, 20% have a hit.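 How to read the values: 0–100, growth inhibition (40 = 60% inhibited); 0, no net growth; -100 to 0, cell death (-40 = 40% of starting cells died; -100 = all dead).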 A number with no mark means an inactive call. The source made the active and inactive calls. Rule for the calls: active = growth percent below 10; inactive = the rest.

Holding throughout (assay): NCI-60 one-dose screen, 48 h (100 = growth as untreated, 0 = no growth, -100 = all killed)
One test has as its system HCT-15 colon. The note with it: 10 µM unless noted.
A further test relates to HT29 colon. The following applies: 10 µM unless noted.
A further test deals with SNB-75 CNS. The following applies: 10 µM unless noted.
The next test deals with SNB-19 CNS. The note with it: 10 µM unless noted.
The subject of the next test is U251 CNS. The following applies: 10 µM unless noted.
A further test concerns PC-3 prostate. The following applies: 10 µM unless noted.
The subject of a further test is SK-MEL-5 melanoma. The note with it: 10 µM unless noted.
The next test deals with UACC-62 melanoma. The note with it: 10 µM unless noted.
Another test concerns LOX IMVI melanoma. The following applies: 10 µM unless noted.
In the next test the test system is SK-MEL-28 melanoma. The following applies: 10 µM unless noted.
The test system of a further test is SK-MEL-2 melanoma. The following applies: 10 µM unless noted.
The test system of the next test is EKVX NSCLC. The note with it: 10 µM unless noted.
The subject of another test is SN12C renal. The note with it: 10 µM unless noted.
A further test concerns UO-31 renal. The note with it: 10 µM unless noted.
In a further test the test system is TK-10 renal. The note with it: 10 µM unless noted.
The subject of the next test is ACHN renal. The note with it: 10 µM unless noted.
The subject of a further test is CAKI-1 renal. The following applies: 10 µM.
The next test has as its system CCRF-CEM leukemia. The note with it: 10 µM unless noted.
A further test has as its system MOLT-4 leukemia. The following applies: 10 µM unless noted.
For the next test, the system named is A498 renal. The note with it: 10 µM unless noted.

For `N#C/C(=C\c1ccc(Cl)cc1Cl)C(N)=O`, the growth in the test on HCT-15 colon is 87.7%; with HT29 colon it was 106%; with SNB-75 CNS it was 90.2%; with SNB-19 CNS it was 97.6%; with U251 CNS, 95.5%; in the test with PC-3 prostate it was 92.5%. For the same compound, the growth in the test on SK-MEL-5 melanoma is 101%; in the test with UACC-62 melanoma, 96.8%; in the test with LOX IMVI melanoma it was 97.3%; in the test on SK-MEL-28 melanoma it was 112%; with SK-MEL-2 melanoma it was 106%; in the test on EKVX NSCLC, 105%. The growth with SN12C renal is 98.3%; in the test with UO-31 renal it was 94.4%; in the test on TK-10 renal, 102%; in the test with ACHN renal, 101%; with CAKI-1 renal it was 90.8%; with CCRF-CEM leukemia it was 89.7%. Moreover, the growth with MOLT-4 leukemia is 109%.
Turning to `CN(C)CCn1c2ccc(N)cc2c2nc3ccccc3nc21`, the growth in the test on HCT-15 colon was 21.1%; with HT29 colon, 21.3%; with SNB-75 CNS, 54.2%; with SNB-19 CNS it was 32.1%; with U251 CNS it was 33.4%; in the test with PC-3 prostate, 38.6%. The growth in the test on SK-MEL-5 melanoma was 27%; in the test with UACC-62 melanoma it was 35.2%; in the test on LOX IMVI melanoma, 9.95% (active); in the test with SK-MEL-28 melanoma, 54.5%; in the test with SK-MEL-2 melanoma, 54.6%; in the test on EKVX NSCLC it was 40.6%. Further, the growth was 25.6% in the test with SN12C renal; 23% in the test on UO-31 renal; 60.2% in the test with TK-10 renal; 13.9% in the test on ACHN renal; 28.6% in the test on CAKI-1 renal; 29.5% in the test on CCRF-CEM leukemia. Further, the growth in the test on MOLT-4 leukemia was 8.1% (active).
For `O=C(COc1cccc2cccnc12)Nc1ccc(C(=O)/C=C/c2ccc(Cl)cc2)cc1`, the growth in the test with HCT-15 colon is 70%; in the test on HT29 colon it was 86.5%; in the test on SNB-75 CNS, 96%; in the test on SNB-19 CNS, 87.2%; in the test with U251 CNS it was 92.2%; in the test on PC-3 prostate it was 89.2%. Besides, the growth with SK-MEL-5 melanoma is 83.7%; in the test with UACC-62 melanoma, 72.6%; in the test with LOX IMVI melanoma it was 47.5%; in the test with SK-MEL-28 melanoma it was 101%; in the test with SK-MEL-2 melanoma, 96.2%; in the test on EKVX NSCLC it was 80.9%. Besides, the growth in the test with SN12C renal was 86%; in the test with UO-31 renal, 67.7%; in the test on TK-10 renal it was 104%; in the test with ACHN renal, 94%; in the test with CAKI-1 renal, 76.2%; with CCRF-CEM leukemia, 83.3%. Moreover, the growth in the test on MOLT-4 leukemia is 67.7%.
With `CCNC(=O)Oc1ccc(/C(=C(/C)c2ccc(Cl)cc2)c2ccc(OCCN(C)C)cc2)cc1`, the growth was 47% in the test with HCT-15 colon; 15.2% in the test on HT29 colon; 75.4% in the test on SNB-75 CNS; 81.1% in the test with SNB-19 CNS; 58.8% with U251 CNS; 62.8% in the test with PC-3 prostate. For the same compound, the growth in the test on SK-MEL-5 melanoma was 70.7%; with UACC-62 melanoma it was 86.4%; in the test on LOX IMVI melanoma, 41.5%; in the test on SK-MEL-28 melanoma, 93.4%; in the test with SK-MEL-2 melanoma it was 98%; in the test on EKVX NSCLC it was 72.1%. Further, the growth in the test on SN12C renal was 77.8%; with UO-31 renal, 61.7%; in the test on TK-10 renal it was 92%; in the test on ACHN renal, 91.4%; with CAKI-1 renal, 73.4%; with CCRF-CEM leukemia it was 66.7%. The growth with MOLT-4 leukemia is 50.4%.
`O=C(CSc1nnc(-c2cccs2)n1-c1ccccc1)Nc1ccc(F)cc1`: the growth in the test with HCT-15 colon was 93.6%; in the test on HT29 colon, 101%; in the test with SNB-75 CNS, 104%; with SNB-19 CNS, 91%; in the test on U251 CNS, 99.5%; in the test with PC-3 prostate, 99%. Moreover, the growth was 97.6% in the test on SK-MEL-5 melanoma; 67.9% in the test on UACC-62 melanoma; 97.9% with LOX IMVI melanoma; 104% in the test on SK-MEL-28 melanoma; 110% with SK-MEL-2 melanoma; 90.9% with EKVX NSCLC. In addition, the growth in the test on SN12C renal is 95.5%; with UO-31 renal, 59.1%; in the test on TK-10 renal, 108%; in the test with ACHN renal, 90.9%; with CAKI-1 renal it was 87.3%; with A498 renal, 84.7%. Also, the growth in the test with MOLT-4 leukemia was 85.6%.
Consider `CCOC(=O)/C=c1\sc2n(c1=O)C1C(NN=2)N(CC)C(=O)N1CC` (configuration not stated), for which the growth in the test with HCT-15 colon was 31%; in the test with HT29 colon, 26.4%; in the test with SNB-75 CNS, 52.2%; with SNB-19 CNS, 54.2%; in the test on U251 CNS, 68.9%; with PC-3 prostate, 55.7%. Besides, the growth is 54% with SK-MEL-5 melanoma; 39% with UACC-62 melanoma; 53.5% with LOX IMVI melanoma; 71.9% with SK-MEL-28 melanoma; 76.7% in the test on SK-MEL-2 melanoma; 81.9% with EKVX NSCLC. In addition, the growth was 71.9% in the test on SN12C renal; 56.2% in the test on UO-31 renal; 81.3% in the test with TK-10 renal; 44.5% in the test on ACHN renal; 51.3% in the test on CAKI-1 renal; 53.4% in the test on CCRF-CEM leukemia.
For the compound `CCOC(=O)Nc1cccc(-n2cnc3cc(-c4ccc(O)cc4)ccc32)c1`, the growth with HCT-15 colon was 9.71% (active); in the test on HT29 colon, 5.49% (active); in the test on SNB-75 CNS, 3.54% (active); with SNB-19 CNS it was 27.1%; in the test with U251 CNS, 19.1%; in the test with PC-3 prostate, 29.9%. The growth was 9.15% (active) with SK-MEL-5 melanoma; 35.8% with UACC-62 melanoma; 41.2% with LOX IMVI melanoma; 63.8% in the test on SK-MEL-28 melanoma; 15.8% in the test on SK-MEL-2 melanoma; 42.7% with EKVX NSCLC. Further, the growth in the test on SN12C renal is 31.2%; with UO-31 renal it was 26.4%; in the test on TK-10 renal, 57.1%; in the test with ACHN renal, 19.9%; with CAKI-1 renal it was 33%; in the test on A498 renal, -25.1% (active). The growth in the test with CCRF-CEM leukemia is 24.5%; in the test on MOLT-4 leukemia it was 10.6%.
As to `Brc1cccc(/C=N/Nc2nc(N/N=C/c3cccc(Br)c3)nc(N3CCOCC3)n2)c1`, the growth in the test on HCT-15 colon was -8.94% (active); in the test on HT29 colon, 6.61% (active); with SNB-75 CNS it was 107%; in the test with SNB-19 CNS, 77.9%; with U251 CNS, 42.7%; with PC-3 prostate, 36.5%. For the same compound, the growth is 20.7% in the test with SK-MEL-5 melanoma; 56% with UACC-62 melanoma; 5.23% (active) with LOX IMVI melanoma; 17.1% with SK-MEL-28 melanoma; 2.64% (active) in the test with SK-MEL-2 melanoma; 49% in the test on EKVX NSCLC. Besides, the growth in the test with SN12C renal is 44.2%; with UO-31 renal, 25.5%; in the test with TK-10 renal, 66.8%; in the test on ACHN renal, 26.3%; in the test with CAKI-1 renal, 15.4%; in the test on CCRF-CEM leukemia, 21%. In the test on MOLT-4 leukemia, the growth was 10.2%.
